For 60 compounds, inhibition results are on record in PubChem BioAssay AID778 (Sanford-Burnham Center for Chemical Genomics, 2007).

Structures are written as SMILES. In all, about 96,000 compounds went through this assay and about 20,000 (21%) were called active. Only a sample is shown. Values without a mark were called inactive.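 Rule for the calls: active = CYP2C19 inhibition above a set limit at 5 µM in the primary screen (cut at about 50% in these data); inactive = the rest.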

The target of the assay is Cytochrome P450 2C19 (Homo sapiens) (UniProt P33261). The assay is described as follows: blockers of cytochrome P450 2C19 activity – biochemical, luminescence, ADME assay, primary screen (AID 778).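 Note: plate controls were negative control wells for no effect and 2.5 mM tranylcypromine positive control for full effect.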 As to conditions: CYP2C19 Supersomes, luciferin-H EGE luminescence, 30 min; at 5 µM; stronger effect = higher value.
Cytochrome P450 2C19 (Homo sapiens), sequence (P33261 whole entry, looked up): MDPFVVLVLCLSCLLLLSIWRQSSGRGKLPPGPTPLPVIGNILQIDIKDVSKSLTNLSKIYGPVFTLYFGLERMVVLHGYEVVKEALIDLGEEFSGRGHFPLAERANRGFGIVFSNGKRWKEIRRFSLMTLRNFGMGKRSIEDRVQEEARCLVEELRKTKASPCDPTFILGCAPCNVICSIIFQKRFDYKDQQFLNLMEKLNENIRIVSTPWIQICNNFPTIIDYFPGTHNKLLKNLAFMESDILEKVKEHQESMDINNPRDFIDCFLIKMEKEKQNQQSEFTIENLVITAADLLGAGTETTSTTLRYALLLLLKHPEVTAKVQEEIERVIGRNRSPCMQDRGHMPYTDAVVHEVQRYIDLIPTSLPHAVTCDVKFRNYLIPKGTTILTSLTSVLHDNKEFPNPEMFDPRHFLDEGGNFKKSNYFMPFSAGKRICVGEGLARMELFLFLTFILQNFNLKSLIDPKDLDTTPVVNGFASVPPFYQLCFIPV
Consider `O=C(Cn1cc(-c2nnnn2-c2ccc(Cl)cc2)c(=O)c2ccccc21)c1ccccc1`, for which the inhibition (in general, the change of the read-out against control, counted positive when it falls) was -16.7%.

With `CCSc1nc(C)nc2c1oc1ccccc12`, the inhibition is 15.2%. To `O=C1CC(C(F)(F)C(F)(F)C(F)(F)C(F)(F)F)=Nc2ccccc2N1` belongs 35.1%; to `COC(=O)CNC(=O)c1ccccc1F`, -5.1%; to `CCCCNC(=O)OC(C)CNC(=O)OC` (stereo not given), 2.3%. In the case of `CCOC(=O)N1CCN(CC(=O)c2ccc3c(c2)CCN3)CC1` it was 34.1%. In the case of `CC(C)(C)NC(=O)Cn1nnc(-c2ccccc2Cl)n1` it was 45%; in that of `CCc1cc2c(=O)c(-c3ccon3)c(N)oc2cc1OC`, 1.3%; in that of `CCn1c(SCC(=O)Nc2ccc(OC)c(OC)c2)nnc1-c1c[nH]c2ccccc12`, 42.9%. Consider `CCC(=O)N1c2ccc(S(=O)(=O)CCC(=O)N3CCN(c4ccccc4)CC3)cc2CC1C` (stereo not given), for which the inhibition is 26.2%. To `CC1(C)N=C(c2ccccn2)C(C)(C)N1O` belongs 29.9%; to `CCn1c(COc2ccc(OC)cc2)nnc1SCC(=O)Nc1cc(OC)ccc1OC`, 65.9% (active); to `COc1ccc(-n2nnnc2SCc2nc(N)nc(N3CCOCC3)n2)cc1`, 22.5%. On to `COc1ccc(N2CCN(C(=O)CNC(=O)c3ccc(C(C)(C)C)cc3)CC2)cc1`, for which the inhibition was 3.3%. In the case of `Cc1ccc(CN2C(=O)CCC2C(=O)NCCCN2CCCCC2C)cc1` (stereo not given) it was 8.1%; in that of `O=C(CCCN1C(=O)c2cccc3cccc(c23)C1=O)N1CCN(Cc2ccc3c(c2)OCO3)CC1`, 78.8% (active); in that of `CC1Cc2cc(/C(O)=C3\C(=O)C(=O)N(CCN4CCOCC4)C3c3ccccc3F)ccc2O1` (stereo not given), -2.6%. `c1ccc(CSc2ncnc3c2sc2nc(N4CCOCC4)c4c(c23)CCCC4)cc1`: the inhibition is 4%. In the case of `CCC1Oc2ccc(Cl)cc2N(CC(=O)O)C1=O` (stereo not given) it was -3.7%; in that of `O=C(CC1NCCNC1=O)Nc1ccc(Oc2ccccc2)cc1` (stereo not given), -0.6%; in that of `CCCCOc1ccc(C(C)(O)CCN2CCOCC2)cc1` (stereo not given), -1.7%.

With `CCOC(=O)C1CCCN(C(=O)c2sc3nc(C)nc(N4CCOCC4)c3c2C)C1` (stereo not given), the inhibition was -5%. In the case of `CC1(C)SC2c3ccccc3C(=O)N2[C@@H]1C(=O)NCc1ccco1` (stereo not given in full) it was 62.8% (active); in that of `O=C(c1ccc2c(c1)OCO2)N1CCNc2ccccc2C1`, 16.6%.

In the case of `Cc1cc(C)c2nc(N3CCCC3)c(C#N)cc2c1`, the inhibition was -2.3%. In the case of `CCOC(=O)CSc1nc2c(c(=O)n(Cc3ccccc3Cl)c(=O)n2C)n1C` it was -6%; in that of `Cc1ccc(C(c2sc3nc(C)nn3c2O)N2CCN(c3ccccc3)CC2)cc1` (stereo not given), 33.7%; in that of `COc1ccc(N(CC(=O)NC2CCCCCCC2)S(=O)(=O)c2c(C)nn(C)c2C)cc1`, 42.8%. To `COc1ccc(OC)c(C(c2nnnn2C(C)(C)C)N2CCc3ccccc3C2)c1` (stereo not given) belongs 94.8% (active); to `Nc1nonc1-c1noc(-c2ccc(Br)o2)n1`, 47.6%; to `O=C(NC1CCCC1)c1ccc(Br)s1`, 71.3% (active). In the case of `COc1ccc(NC(=O)NC2CC3CCCC(C2)N3Cc2ccccc2)cc1` (stereo not given) it was 0.4%; in that of `CCOCCCN1C(=O)CN(C2CCCCC2)C(=O)C1c1ccc(OCC)c(OC)c1` (stereo not given), 0.6%; in that of `Cc1ccc(S(=O)(=O)Nc2nc(C)cc(-n3nc(C)cc3C)n2)cc1`, 22%. As for `COc1ccc(Cl)cc1NC(=O)C1CC(=O)N(c2ccc(F)cc2)C1` (stereo not given), the inhibition is 74.3% (active).

On to `Cc1ccc2cc3cc(C(=O)N4CCCCCC4)oc3nc2c1`, for which the inhibition is 19.1%. To `Cn1c(CN2CCOCC2)nc2cc(NC(=O)c3ccc(Cl)cc3)ccc21` belongs 4.8%.

Turning to `CCN(CC)C(=O)CSc1nc2ccccc2n1CC(=O)N1CCN(c2ccccc2OC)CC1`, the inhibition is 27%. To `c1cc(-n2cnnn2)ccc1NC1=NCCC1` belongs -15.7%; to `O=C1CC(c2ccccc2)C(=O)N1c1cccc(O)c1` (stereo not given), 60.7% (active); to `C=CCOC(=O)C1=C(C)NC(SCC(=O)OCC)=C(C#N)C1c1ccc(C)cc1` (stereo not given), 33.7%. In the case of `CCCCN(CC)CCCNC(=O)CS(=O)(=O)Cc1nc(-c2cccc(OC)c2)oc1C` it was -1.1%; in that of `Cn1c(=O)cc(OCCCC(=O)N2CCN(Cc3ccc4c(c3)OCO4)CC2)c2ccccc21`, 36.7%; in that of `CCOC(=O)c1c(CN2CCOCC2)n(-c2ccccc2)c2ccc(O)cc12`, 31.8%. In the case of `CCC/C(O)=C1\C(=O)CC(C)(C)CC1=Nc1ccccc1OC` it was 45.5%. Consider `C=CCN(C(=O)Cn1ncc2c1-c1cc(C)ccc1OC2)c1ccccc1`, for which the inhibition was 63.4% (active).

Take `CCOc1ccccc1NC(=O)C12CC3CC(C1)CC(c1ccc(C)cc1)(C3)C2`: the inhibition was 51.9% (active).

For the compound `Cc1noc(C)c1C(=O)OCC(=O)/C=C1\N(C)c2ccccc2C1(C)C`, the inhibition was 60.2% (active). In the case of `Cc1cccc2cc(C#N)c(N3CCCC3)nc12` it was 1.4%.

With `c1ccc(-c2cn3cccnc3n2)cc1`, the inhibition is 1.9%. Consider `Cc1ccc(/C=N/NC(=O)c2sccc2OCc2ccc(F)cc2)cc1`, for which the inhibition was -8.9%.

Consider `COc1ccc(S(=O)(=O)N2CCCC(C(=O)N3CCN(C)CC3)C2)cc1C` (stereo not given), for which the inhibition is 30%.

With `O=C(CSc1nc2ccccc2o1)N1CCN(c2ccccc2)CC1`, the inhibition was 55.6% (active). In the case of `CCOc1ccc(NS(=O)(=O)c2ccc(OCC(=O)NCCCOC)cc2)cc1` it was 2.3%; in that of `O=C(Nc1ccccc1N1CCCCC1)c1cccc(F)c1`, 19%. On to `COc1ccc(-c2nc(CS(=O)CC(=O)NCc3cccnc3)c(C)o2)cc1OC` (stereo not given), for which the inhibition was 24.2%.

Take `CCCCNC(=O)c1onc(CSc2cccc(OC)c2)c1C(=O)O`: the inhibition is 12.9%. In the case of `Cc1nn(Cc2ccccc2)c(Cl)c1C(=O)OC1CCOC1=O` (stereo not given) it was 63.5% (active). To `O=C(CCc1ccccc1)Nc1ccc(NC(=O)C2CC2)nc1` belongs 18.9%. To `Cc1nc(N2CCCC2C(=O)O)c2oc3ccccc3c2n1` (stereo not given) belongs 2.4%.
